A selection: hits, their analogues and other compounds. The true share with any hit is near 21%.
ELG1 repair inh = blocks ELG1-dependent DNA repair in HEK293T cells | HEK293T ELG1-luciferase reporter, luminescence, 16 h; DNA damage induced by 5-fluorouridine | Potency, µM (titrated, usually from 46.1 µM), inactives show top-dose activity change, negative = inhibition, usual class: inhibitors | 330,000 compounds, 2.3% hits | AID 504467; note: potency is the fitted concentration of half-maximal effect; nearly all actives have a fitted effect of over 55% in size
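Cells (2,000 per well) received 5-fluorouridine plus test compound or DMSO and were incubated 16 hr at 37 °C, 5% CO2. Luciferase activity was read by luminescence 30 min after ONE-Glo addition; signal suppression marked inhibition of damage-induced ELG1 function.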
RORg inh = ROR gamma (mouse) transcription inhibition; P51450; Drosophila S2 Gal4-RORgamma UAS-luciferase reporter, 20 h; Potency, µM (top dose mostly 53.6 µM), for inactives: at the highest dose activity change, negative = inhibition, most hits filed as inhibitors; 310,000 compounds, 5.4% hits; AID 2551; note: potency is the fitted concentration of half-maximal effect; nearly all actives have a fitted effect of over 60% in size
Target sequence (P51450 whole entry, looked up, the tested form may be a part): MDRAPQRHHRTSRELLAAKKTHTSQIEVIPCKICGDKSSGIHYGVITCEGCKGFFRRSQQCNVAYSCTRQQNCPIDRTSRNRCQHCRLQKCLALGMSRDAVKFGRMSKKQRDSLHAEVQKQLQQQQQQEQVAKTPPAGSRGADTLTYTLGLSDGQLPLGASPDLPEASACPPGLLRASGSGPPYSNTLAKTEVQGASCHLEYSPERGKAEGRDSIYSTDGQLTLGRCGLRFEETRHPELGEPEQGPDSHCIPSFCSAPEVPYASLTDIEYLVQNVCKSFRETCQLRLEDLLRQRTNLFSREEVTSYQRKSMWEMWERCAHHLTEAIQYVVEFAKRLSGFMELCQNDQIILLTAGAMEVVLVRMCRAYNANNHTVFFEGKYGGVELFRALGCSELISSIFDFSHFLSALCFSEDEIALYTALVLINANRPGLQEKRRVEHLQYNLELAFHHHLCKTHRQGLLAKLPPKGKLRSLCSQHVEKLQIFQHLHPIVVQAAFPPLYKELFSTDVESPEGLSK
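Drosophila S2 cells stably expressing Gal4-DBD/mouse RORγ fusion under metallothionein promoter plus UAS-luciferase; compound 1 h, then 700 uM CuSO4 induction for 20 h at ambient temperature; inhibition read as reduced luminescence.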
DT40 TDP1 CPT = DT40-hTDP1 cell growth loss with CPT. chicken DT40 Tdp1-/-;hTDP1 cells + 20 nM CPT, ATP luminescence, 48 h. Potency, µM (series often up to 46.2 µM), without a hit: top-dose activity change, negative = growth inhibition, actives largely listed as inhibitors. 420,000 compounds, 12% hits. AID 686979; note: potency is the fitted concentration of half-maximal effect; nearly all actives have a fitted effect of over 55% in size
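Chicken DT40 Tdp1-/- cells stably complemented with human TDP1 were seeded at 400 cells/well in medium containing 20 nM camptothecin, exposed to pin-transferred compounds, and grown at 37 °C for at least 48 hr. Viability was read as ATP luminescence.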
TDP1 cell noCPT = qHTS for Inhibitors of human tyrosyl-DNA phosphodiesterase 1 (TDP1): qHTS in cells in absence of CPT. DT40 Tdp1-/- hTDP1 cells, no CPT, ATP luminescence, 48 h. Potency, µM (doses to about 46.2 µM), for inactives: at the top dose activity change, negative = growth inhibition, hits mostly inhibitors. 420,000 compounds, 15% hits; note: potency is the fitted concentration of half-maximal effect; nearly all actives have a fitted effect of over 55% in size
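Growth of hTDP1-complemented DT40 Tdp1-knockout cells is measured by ATP luminescence after at least 48 hr compound exposure at 37 °C, with DMSO substituting for the 20 nM CPT used in the parallel screen.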
VP16 counter = counter-screen for ROR gamma inhibitors: Gal4-VP16 reporter; Drosophila S2 Gal4-VP16 UAS-luciferase, luminescence, 20 h; Potency, µM (highest dose often 53.6 µM), for inactives: at the highest dose activity, negative = inhibition, usual class: inhibitors; 310,000 compounds, 3.5% hits; AID 2546;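 note: Gal4-VP16 expression switched on by copper sulfate through the metallothionein promoter; potency is the fitted concentration of half-maximal effect; nearly all actives have a fitted effect of over 50% in size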
IL1B secr inh = blocks inflammasome-driven IL-1 beta release; THP-1 LPS/ATP IL-1B secretion, AlphaLISA, 16 h; stronger effect = lower value; activity change, % at 57.5 µM; 360,000 compounds, 4.7% hits; AID 743279; in the data active = activity change below about -50%; inconclusive = mostly about -30% to -49%
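THP-1 cells pretreated 1 hr with compounds (up to 57.5 uM final), then stimulated with LPS (250 ng/mL final) plus ATP (1.25 mM final); secreted IL-1B measured by AlphaLISA after 16 hr, decreased signal indicating inhibition.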
* hit, by the source's call; i = inactive; ? = inconclusive; . = no result given; [ ] = remark or other dose. Unless noted, calls come from the whole dose curve; as a rule, active = well fitted curve in the direction sought with a large enough effect; inconclusive = small, poorly fitted or top-dose-only effect, or another doubt; inactive = no such curve, though single readings can be large; an effect the other way counts as inactive or inconclusive. % is set by controls: 0 for no effect and ±100 for the full control effect.

SMILES	ELG1 repair inh	RORg inh	DT40 TDP1 CPT	TDP1 cell noCPT	VP16 counter	IL1B secr inh
Nc1[nH]c(C(=O)c2ccccc2)c(-c2ccc(Cl)c(F)c2)c1C(=O)NCCc1c[nH]c2ccccc12	.	.	?	?	.	-9
Brc1cccc[n+]1CCCCCC[n+]1ccccc1Br	.	.	?	18µM*	.	.
COc1cc2oc(=O)ccc2cc1O	.	-7%	.	.	0%	.
Fc1ccc(-c2nnc(Cc3nnc(-c4ccc(F)cc4)o3)o2)cc1	-15%	5µM*	-24%	-29%	?	-11
Cc1ccc(S(=O)(=O)Nc2ccc(N3CCOCC3)cc2)cc1	-29%	6%	-16%	-3%	-1%	12
CCOc1ccc(C2CC(=O)c3c([nH]c(C(=O)OCC4CCCCC4)c3C)C2)cc1 (stereo unspecified)	.	.	?	18µM*	.	.
CC(=O)c1cccc(NC(=O)N2CCC(NC(=O)C34CC5CC(CC(C5)C3)C4)CC2)c1	-5%	19%	3%	?	4%	4
COc1ccc(Cl)cc1NC(=O)C(C)N(C)Cc1cccc(Cl)c1Cl (stereo unspecified)	1%	?	?	?	-12%	5
O=C(Nc1ccccc1)c1sccc1Oc1ccc([N+](=O)[O-])cc1F	?	-30%	21µM*	21µM*	-5%	-11
COc1ccc(NC(=O)CCN2C(=O)c3ccncc3C2=O)cc1OC	1%	13%	2%	1%	-6%	-3
CCCCC[C@@H](C)N1C[C@@H](COCc2ccccc2)Oc2cc(N3CCC[C@H]3COC)ccc2S1(=O)=O	.	.	?	18µM*	.	39
Cc1ccc2c(c1)-c1c(ssc1=S)C(C)(C)N2C(=O)CSC1=NCCS1	15%	?	?	?	-6%	-66*
O=C(NC1CCCC1)C(c1ccncc1)N(Cc1ccco1)C(=O)c1ccc(-c2ccccc2)[nH]1 (stereo unspecified)	-4%	?	23µM*	16µM*	14%[10 µM]	-105*
Cc1cc(C)cc(CC(=O)N2CCC2(C)C(=O)NS(=O)(=O)c2ccccc2Cl)c1 (stereo unspecified)	.	.	12%	1%	.	-7
CC(C)c1ccc(C(C)NCCS(=O)(=O)c2ccc(Cl)cc2)cc1 (stereo unspecified)	-1%	?	21µM*	12µM*	?	-77*
COc1ccc(OC)c(NC(=O)c2cc3c(Cl)nc4ccccc4c3s2)c1	5%	-8%	?	?	0%	-4
CCOc1ccccc1NC(=O)C1=C(C)Nc2ncnn2C1c1ccccn1 (stereo unspecified)	.	.	-1%	0%	.	.
Cc1ccc(C(=O)OCC(=O)NCc2ccccc2)s1	.	.	2%	-21%	.	-4
C/C(=N/Nc1nc(C)c(C)s1)c1cccc([N+](=O)[O-])c1	-8%	11µM*	15µM*	23µM*	?	22
O=C(C1CCCN(S(=O)(=O)c2ccc(F)cc2)C1)N1CCCC1 (stereo unspecified)	11%	0%	12%	-7%	-3%	29
CCOC(=O)c1cnc2ccc(OC)cc2c1NCCN1CCOCC1	-18%	.	-29%	?	.	-17
CC(C)C[C@H]1CNC(=S)N1CC1CCN(CCC23CC4CC(CC(C4)C2)C3)CC1	.	.	?	16µM*	.	-50*
CC1CCc2sc(C(=O)NNC(=S)NC3CC3)cc2C1 (stereo unspecified)	?	?	-25%	2%	-18%	-1
CCCCSc1nnc(-c2ccccc2)c2ccccc12	4%	70%	?	?	13µM*	-6
O=C(NCc1ccncc1)C(=O)NCC1OCCN1S(=O)(=O)c1ccc(F)cc1 (stereo unspecified)	-3%	36%	6%	8%	2%	32
SMILES	ELG1 repair inh	RORg inh	DT40 TDP1 CPT	TDP1 cell noCPT	VP16 counter	IL1B secr inh
CCCn1nc(C(=O)Nc2ccc3nc(N4CCOCC4)sc3c2)ccc1=O	16µM*	.	9.2µM*	10µM*	.	17
NN=C1c2ccccc2C(=O)C1C(=O)C(c1ccccc1)c1ccccc1 (stereo unspecified)	.	.	3%	-10%	.	-2
BrC(=C\c1ccccc1)/C=N/N1CCN(c2ccccc2)CC1	?	?	1.2µM*	7.3µM*	?	-81*
CCN(CC)CCCC(C)n1c(-c2ccccc2)nc2c(N(CCOC)CCOC)nc(C)nc21 (stereo unspecified)	.	-22%	.	.	-8%	.
CCN(CC)CCCNC(=O)Cn1nc(N2CCN(c3ccccc3OC)CC2)ccc1=O	.	.	-28%	?	.	.
Cc1cc(C)cc(Nc2cc(C(=O)NC3CCC(C)CC3)c3ccccc3n2)c1 (stereo unspecified)	.	.	?	9.2µM*	.	.
CCCC(=O)OC/C(O)=C(\C#N)c1nc2ccccc2[nH]1	?	4µM*	-14%	?	?	-105*
CC1CCCC(C)N1C(=O)COC(=O)c1ccc(F)c(S(=O)(=O)N2CCOCC2)c1 (stereo unspecified)	0%	4%	2%	-9%	-11%	i
CC(=O)NCCC(=O)N1CCc2c([nH]c3ccccc23)C1c1cccc(Cl)c1 (stereo unspecified)	3%	3%	?	15µM*	-16%	0
COc1ccc(C(=O)OCC(=O)Nc2cc(S(=O)(=O)N3CCOCC3)ccc2N2CCCC2)cc1	-15%	13%	3%	-18%	-10%	-64*
CCCCNC(=O)C1(C)CCCCN1C(=O)c1cncc(Br)c1 (stereo unspecified)	.	.	-21%	-7%	.	9
CC1=C(C(=O)OC2CCCCC2)C(c2cccs2)n2c(nc3ccccc32)N1 (stereo unspecified)	-2%	4.5µM*	-19%	?	?	3
COc1ccc(C2/C=C\CN(C(=O)C3CCCC3)CC(=O)N2Cc2ccc(F)cc2)cc1 (stereo unspecified)	2%	35%	21µM*	?	4%	20
CCOc1cc(/C=C2/SC(=O)N(CC(=O)N3CCc4ccccc4C3)C2=O)ccc1OCC(=O)O	-1%	22%	10%	-2%	-2%	-8
COc1ccc(C2CC(=O)c3cc(-c4nc(-c5ccc(Cl)cc5)c(C)s4)c(=O)[nH]c3C2)cc1 (stereo unspecified)	.	.	?	1.8µM*	.	.
CCOc1ccc(N2C(=O)CC(n3ccc(C)n3)C2=O)cc1 (stereo unspecified)	0%	-30%	1%	-3%	6%	51
CCOc1ccc2[nH]c(=O)c(CN(CCc3ccccc3)C(=O)N3CCOCC3)cc2c1	-24%	-7%	?	?	-7%	2
Oc1ccc(/C=N/Nc2ccnc3cc(Cl)ccc23)c(O)c1	24%	-31%	?	?	-12%	?

Bioassay records from PubChem BioAssay.
